Compounds with a hit are over-represented: about 5.5% of the library has one in this group of screens.
CBFb RUNX1 block: qHTS Assay for Compounds Blocking the Interaction Between CBF-beta and RUNX1 for the Treatment of Acute Myeloid Leukemia | 230,000 tested, under 10 active | AlphaScreen CBFb-His/RUNX1-biotin binding, biochemical | Runt-related transcription factor 1 (Homo sapiens) + Core-binding factor subunit beta … | AID 1477, 2009 | Potency, µM (titrated, usually from 59.8 µM), inactives show top-dose activity, negative = inhibition, usual class: inhibitors; also: % of control where 0% means no effect
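Room-temperature protein-protein interaction test with 30 nM each of His-tagged CBF-beta and biotinylated RUNX1, 15 min with compound, then 90 min with nickel plus streptavidin beads. Signal read in AlphaScreen mode.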
CtBP-E1A blk: qHTS Assay for Inhibitors of the CtBP/E1A Interaction; AlphaScreen GST-E1A/His-CtBP binding, 1536-well; hits give low values; 0.49% of 340,000 active; activity change, % (test concentration not listed); CtBP / adenovirus E1A interaction (AlphaScreen); AID 651724, 2012; in the data active = activity change below about -65%; inconclusive = mostly about -30% to -63%; also: % is scaled to controls: 0 for no effect and ±100 for the full control effect
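Homogeneous bead-based format: GST-tagged E1A captured on glutathione donor beads, His-tagged CtBP on nickel acceptor beads; compounds precede bead addition by 2 h at 37 °C.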
VP16 counter: VP16 counterscreen qHTS for inhibitors of ROR gamma transcriptional activity | Potency, µM (doses to about 53.6 µM), for inactives: top-dose activity, negative = inhibition, actives largely listed as inhibitors | Drosophila S2 Gal4-VP16 UAS-luciferase, luminescence, 20 h | 3.5% of 310,000 active | AID 2546, 2010;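 also: Gal4-VP16 expression switched on by copper sulfate through the metallothionein promoter; potency is read from the fitted curve at half-maximal effect; % is scaled to controls: 0 for no effect and ±100 for the full control effect; nearly all actives have a fitted effect of over 50% in size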
MBNL1 CUG block: qHTS Assay for Inhibitors of MBNL1-poly(CUG) RNA binding; Potency, µM (doses to about 57.5 µM), for the others: top-dose activity change, negative = inhibition, most hits filed as inhibitors; Muscleblind-like protein 1 (Homo sapiens), Q9NR56; 0.036% of 280,000 active; TR-FRET MBNL1-His/biotin-(CUG)12 binding, 665/545 ratio; active = well fitted inhibition curve with a large enough effect in the signal ratio, with a control signal flat, not every such curve was filed as active; inconclusive = small, poorly fitted or top-dose-only effect, or effect the other way, or a change in a side signal; inactive = no such curve, though single readings can be large or run the other way; the % refers to the signal ratio; also: potency is read from the fitted curve at half-maximal effect; % is scaled to controls: 0 for no effect and ±100 for the full control effect
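TR-FRET between His-tagged MBNL1 and biotin-(CUG)12 RNA, detected with Tb anti-His antibody (0.055 ng/ul) and streptavidin-XL665 (5 nM), 60 min at room temperature. Compounds titrated 92 nM to 58 uM; 665/545 nm ratio normalized to buffer and complex controls.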
Six1-Eya2 inh: qHTS Assay for Inhibitors of the Six1/Eya2 Interaction; Homeobox protein SIX1 (Homo sapiens) + Protein phosphatase EYA2 (Homo sapiens), …; AlphaScreen GST-Six1/His-Eya2 binding, biochemical; hits give low values; activity change, % (concentration not given with the values); 0.56% of 360,000 active; in the data active = activity change below about -65%; inconclusive = mostly about -30% to -63%; also: % is scaled to controls: 0 for no effect and ±100 for the full control effect
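AlphaScreen luminescence read after one hour at 37 °C in darkness. Pin-transferred compounds met GST-Six1 and His-Eya2 protein (5X stock 250 nM/500 nM) plus glutathione donor and Ni-chelate acceptor beads (5X, 50 ug/mL).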
RORgamma inh: qHTS for inhibitors of ROR gamma transcriptional activity; Nuclear receptor ROR-gamma (Mus musculus), P51450; Drosophila S2 Gal4-RORgamma UAS-luciferase reporter, 20 h; Potency, µM (titrated, usually from 53.6 µM), inactives show at the top dose activity change, negative = inhibition, hits mostly inhibitors; 5.4% of 310,000 active; AID 2551, 2010; also: potency is read from the fitted curve at half-maximal effect; % is scaled to controls: 0 for no effect and ±100 for the full control effect; nearly all actives have a fitted effect of over 60% in size
Target sequence (P51450 whole entry, looked up, the tested form may be a part): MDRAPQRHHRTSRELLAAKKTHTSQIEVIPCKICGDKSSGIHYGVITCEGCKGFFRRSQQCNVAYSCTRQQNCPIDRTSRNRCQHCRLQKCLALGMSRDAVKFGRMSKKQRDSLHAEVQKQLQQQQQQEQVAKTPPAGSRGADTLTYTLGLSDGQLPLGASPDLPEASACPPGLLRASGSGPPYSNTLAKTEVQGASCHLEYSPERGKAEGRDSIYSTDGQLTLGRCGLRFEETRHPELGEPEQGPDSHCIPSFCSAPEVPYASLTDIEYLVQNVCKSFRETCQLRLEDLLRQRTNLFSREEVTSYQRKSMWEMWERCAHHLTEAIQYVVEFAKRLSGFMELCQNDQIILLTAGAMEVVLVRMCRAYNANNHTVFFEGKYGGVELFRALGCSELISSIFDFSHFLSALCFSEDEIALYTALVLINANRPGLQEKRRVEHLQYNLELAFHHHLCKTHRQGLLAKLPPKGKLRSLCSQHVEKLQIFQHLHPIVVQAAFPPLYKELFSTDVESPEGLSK
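Read-out: Photinus luciferase luminescence; inhibitors lower reporter signal. Insect Schneider cells with Gal4-ROR gamma fusion under metallothionein promoter, UAS reporter; 700 uM final copper sulfate induction, 20 hr, ambient temperature.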
Numbers without * were called inactive; u = inconclusive; x = not tested or not shown; [ ] = dose if it differs, or a comment. Unless noted, calls follow the shape of the dose curve; as a rule, active = well fitted curve in the direction sought with a large enough effect; inconclusive = small, poorly fitted or top-dose-only effect, or another doubt; inactive = no such curve, though single readings can be large; an effect the other way counts as inactive or inconclusive.

SMILES | CBFb RUNX1 block | CtBP-E1A blk | VP16 counter | MBNL1 CUG block | Six1-Eya2 inh | RORgamma inh
CCOC(=O)C1CCCN(C(=S)Nc2ccc(S(=O)(=O)N3CCOCC3)cc2)C1 (centres undefined) | x | -4 | x | x | 2 | x
O=C(N/N=C/c1sc(=O)[nH]c1-[n+]1ccc2ccccc2c1)c1ccccc1[O-] | x | -75* | 1% | u | u | -34%
COc1cccc(/C=N/NC(=O)c2[nH]c(C)c(C(=O)N/N=C/c3cccc(OC)c3)c2C)c1 | 3% | u | 0% | 13% | -68* | -4%
COc1ccccc1CNC(=O)CC(C)c1ccccc1 (centres undefined) | x | x | -5% | -5% | 0 | 16%
NCCCC[C@H](NC(=O)[C@@H]1CCCN1C(=O)[C@@H](N)CCCN=C(N)N)C(=O)N1CCC[C@H]1C(=O)N[C@@H](CCC(N)=O)C(=O)N[C@@H](CCC(N)=O)C(=O)N[C@@H](Cc1ccccc1)C(=O)O | 8% | x | 2% | x | x | 10%
COC(=O)c1ccc(NC(=O)COC(=O)C2=NN(c3ccccc3)C(=O)CC2)cc1 | x | 9 | x | x | 5 | x
CC#CCOC(=O)c1c(C)nc2sc3c(c2c1N)CC[C@@H](O)C3 | 4%[21.7 µM] | x | u | x | x | 7.1µM*
O=C/C(=C\Nc1ccccn1)c1nc2cc(Cl)ccc2o1 | 11% | -5 | 10µM* | -28% | -1 | 5.6µM*
CC1CCCCN1c1ncnc(N)c1[N+](=O)[O-] (centres undefined) | -1% | 16 | -14% | u | 6 | -31%
O=C(N/N=C/c1ccccc1O)c1ccc2c(c1)OCO2 | x | -78* | 1.8µM* | 6% | u | 0.56µM*
COc1cccc2c1C(=O)c1c(O)c3c(c(O)c1C2=O)C[C@](O)(C(C)=O)C[C@H]3O[C@@H]1C[C@H](N)[C@H](O)[C@H](C)O1 | -12%[21.7 µM] | x | 4.5µM* | x | x | 5.6µM*
CC(=O)Nc1ccc(N=Nc2c(C)[nH]n(C(N)=S)c2=O)cc1 | -12% | x | 0% | u | -5 | 4µM*
C[C@H]1Cc2c(COc3ccccc3)nc3c(c2CO1)CN(C(=O)c1cc(I)ccc1F)CC3 | 5%[13.1 µM] | x | x | x | x | x
Cc1c(NC(=O)COC(=O)/C=C/c2ccccc2Br)c(=O)n(-c2ccccc2)n1C | x | 0 | x | x | -2 | x
Cc1[nH]c(=O)[nH]c(=O)c1/C=N/NC(=O)[C@@H](NC(=O)OC(C)(C)C)C(C)C | 3% | -25 | -6% | -3% | -13 | -18%
Cc1cc(Cl)ccc1OCC(=O)NNC(=O)c1ccco1 | x | 0 | -8% | -3% | -15 | -4%
O=C(NC(=S)Nc1cccc(Cl)c1N1CCCCC1)c1cccs1 | -5% | -21 | u | 0% | -16 | 0.71µM*
O=C(NNC1=NCCN1Cc1ccccc1)c1cccc(C(F)(F)F)c1 | 6% | 0 | 11µM* | -7% | 20 | 3.2µM*
Oc1c(C(c2ccc(Cl)cc2)N2CCCC2)cc(Cl)c2cccnc12 (centres undefined) | u | x | u | -5% | u | 1.4µM*
CCOc1ccc(NC(=S)N2CCC(C(O)(c3ccccc3)c3ccccc3)CC2)cc1 | 0% | -13 | u | x | -9 | 13µM*
CCOc1ccc(C(=O)CCC(=O)N2CCC(C(=O)OC)CC2)cc1 | x | x | 2% | 4% | 2 | 4%
CN(C)C(=S)NC(=O)C(c1ccccc1)c1ccccc1 | -7% | 0 | u | -6% | 7 | 1.4µM*
CC(=O)n1nc(-c2ccccc2)nc1NCc1ccc(F)cc1 | 13% | -1 | 27% | -5% | 5 | 8%
COc1ccc(CNCC(O)COc2cccc3c2OC(C)(C)C3)cc1 (centres undefined) | 5% | -1 | 10µM* | -9% | 2 | -12%
Cc1ccc(C)c(Cn2c3ccccc3c3cnn(CC(=O)NCCCN4CCCCC4)c(=O)c32)c1 | x | x | -19% | 0% | -1 | -14%
SMILES | CBFb RUNX1 block | CtBP-E1A blk | VP16 counter | MBNL1 CUG block | Six1-Eya2 inh | RORgamma inh
C=CCn1c(-c2cc(Cl)ccc2OC)n[nH]c1=S | 6% | -1 | 18µM* | 4% | 11 | 11µM*
CCOc1ccc(OCc2ccc(C(=O)O)o2)cc1 | 0% | 14 | 15%[0.365 µM] | -9% | 0 | 10µM*
Nc1c(Cl)ncnc1N/N=C/c1ccnc2ccccc12 | -6% | -16 | 3% | u | -22 | -28%
CN(C(=O)c1nn(C)c2c1CSc1ccccc1-2)c1ccccc1Cl | x | -4 | 7% | -2% | -3 | 30%
Cc1csc(N/N=C/c2ccccc2F)n1 | x | -9 | -79% | 5% | -12 | u
COc1ccc(/C=C/C(=O)NC(=S)NN2CCCCC2c2cccnc2)cc1OC (centres undefined) | 0% | -3 | 16µM* | 23% | -8 | 13µM*
CCOC(=O)C1CCN(C(=S)Nc2ccc(CC)cc2)CC1 | -3% | -13 | u | -2% | 3 | 11µM*
Cc1cc(NC(=O)c2cc(-c3ccccc3)on2)no1 | u | 4 | -1% | -10% | 3 | 22%
COc1ccc(/C(C)=N/Nc2nc(C)c(C(C)=O)s2)cc1 | x | -6 | x | u | 0 | x
O=C(CCCCCNC(=O)c1ccccc1)N/N=C/c1ccc(O)cc1O | -14% | u | -15% | 9% | -28 | -21%
CC(C)c1ccc(Nc2nnc(SCC(=O)Nc3ncc(S(=O)(=O)c4ccc([N+](=O)[O-])cc4)s3)s2)cc1 | 7% | x | -4% | u | -2 | 10µM*
Fc1cc(F)c(C2SCCN2C(=S)Nc2cccc(C(F)(F)F)c2)c(F)c1 (centres undefined) | 9% | 3 | u | x | 6 | u
CN(C)S(=O)(=O)c1cccc(-c2nn(-c3ccccc3)cc2/C=C2\SC(=S)NC2=O)c1 | u | -13 | u | 9% | -26 | 13µM*
S=c1nc(NCc2ccc3c(c2)OCO3)c2ccccc2[nH]1 | x | -1 | u | 16% | -2 | 13µM*
COc1ccc(OC)c(S(=O)(=O)Nc2cccc3c(O)cccc23)c1 | x | -2 | x | x | -5 | x
COc1cccc(/C(O)=C/c2nc3ccc(C(=O)NCCc4ccc(Cl)cc4)cc3[nH]c2=O)c1 | -5% | 4 | 14µM* | 3% | 6 | u
Cc1ccc2c(c1)cc(C(=O)N[C@@H](Cc1ccccc1)C(=O)O)n2C | x | -13 | -9% | 4% | -6 | 14%
Cc1cc(C)n(-c2nc(NCCO)c3c4c(sc3n2)CCCC4)n1 | -4% | -7 | 4.5µM* | 1% | -17 | 3.2µM*
CCc1nc(N2CCN(Cc3ccc4c(c3)OCO4)CC2)c2oc3ccccc3c2n1 | -15% | -13 | -29% | 9% | -25 | 13µM*
COc1ccc(C(=O)CC(=O)C(=O)Nc2cc(Cl)c(OC)cc2OC)cc1 | 6% | 6 | -6% | 10% | 3 | u
Cc1noc2ncnc(Sc3ccc(Cl)cc3)c12 | 4% | 1 | 6.3µM* | 2% | 4 | 7.1µM*
O=C(Cc1cccs1)N/N=C\c1ccc([N+](=O)[O-])s1 | u | x | u | u | -3 | u
